{"source": "PubChem BioAssay AID743365", "about": "(National Center for Advancing Translational Sciences (NCATS), 2014)"}
{"assay": "qHTS profiling of inhibitors of Plasmodium falciparum (DD2) proliferation (acoustic dispense)", "conditions": "P. falciparum Dd2 in erythrocytes, SYBR Green DNA, 72 h; at 49.8 µM (top of the series) unless noted", "excerpt": "Plasmodium falciparum is a virulent malarial parasite that kills 1-2 million people worldwide each year. Transmitted by mosquitoes, the sporozoite form of the parasite enters the blood stream to infect hepatocytes, where they become merozoites that infect red blood cells (erythrocytes). Within erythrocytes, merozoites begin a […] cycle of growth and division, after which the parasite is released to infect new red blood cells. Gametocytes, which form within erythrocytes as well, circulate in the bloodstream and are ingested by the mosquito, thereby completing the life cycle. To profile malarial isolates for differential chemical responses and to identify inhibitors of malarial growth, an assay that measures P. falciparum growth and replication within erythrocytes was employed. This assay uses a DNA binding fluorescent dye (SYBR Green) to detect parasite DNA following cell lysis. Because mature erythrocytes lack DNA, only Plasmodium-derived DNA is detected.\nThe SYBR Green viability assay was adapted from a method described previously (Plouffe et al., 2008). For screening 3 ul culture medium was dispensed into 1536 well black clear bottom plates (Aurora Biotechnologies) using a Multidrop Combi (Thermo Fisher Scientific Inc.), 23 nL of compounds in DMSO were added by an acoustic dispenser (EDC Biosystems), and 5 ul of erythrocytes infected with P. falciparum (0.3% parasitemia, 2.5% hematocrit final concentration) were added. The plates were incubated at 37 C in a humidified incubator in 5% CO2 for 72 h, and 2 ul lysis buffer (20 mM Tris HCl, 10 mM EDTA, 0.16% saponin, 1.6% triton X, 10X SYBR Green I supplied as 10,000X […] by Invitrogen) was added to each well. The plates were mixed for 25 sec with gentle shaking and incubated overnight at room temperature in the dark. The following morning, fluorescence intensity at 485(14) nm excitation and 535(25) nm emission wavelengths was measured on an EnVision (Perkin Elmer) plate reader. Plate reads were normalized relative to the control inhibitor (0.29 uM artemisinin) and vehicle (DMSO) wells present on each plate and then corrected by an algorithm using vehicle-only control plates at the beginning and end of the compound plate stack."}
{"smiles": "CO[C@@H]1C(N(C)C(=O)c2ccccc2)C[C@H]2O[C@]1(C)n1c3ccccc3c3c4c(c5c6ccccc6n2c5c31)C(=O)NC4=O", "note": "(stereo not given in full)", "parasite growth, lower = inhibition": "10.1%"}
{"smiles": "Nc1cccc(-c2csc(NC(=O)CCCCCCC(=O)NO)n2)c1", "parasite growth, lower = inhibition": "-0.461%"}
{"smiles": "COc1ncnc(NS(=O)(=O)c2ccc(N)cc2)c1OC", "parasite growth, lower = inhibition": "114%"}
{"smiles": "CCN(CC)Cc1cc(Nc2ccnc3cc(Cl)ccc23)ccc1O", "parasite growth, lower = inhibition": "0.736% [at 23.2 µM]"}
{"smiles": "COc1cc(C)c2c(Oc3cccc(C(F)(F)F)c3)c(OC)cc(NCCCC(C)N)c2n1", "note": "(stereo not given)", "parasite growth, lower = inhibition": "-0.465%"}
{"smiles": "CS[C@H]1SC[C@@H]2C(=O)N(C)[C@H](C(C)C)C(=O)OC[C@H](NC(=O)c3cnc4ccccc4n3)C(=O)N[C@H](C)C(=O)N(C)[C@@H]1C(=O)N(C)[C@H](C(C)C)C(=O)OC[C@H](NC(=O)c1cnc3ccccc3n1)C(=O)N[C@H](C)C(=O)N2C", "parasite growth, lower = inhibition": "0.25%"}
{"smiles": "CO[C@H]1O[C@@H]2O[C@@]3(C)CC[C@@H]4[C@@H](C)CC[C@@H]([C@H]1C)[C@@]24OO3", "parasite growth, lower = inhibition": "-0.475%"}
{"smiles": "CCNC(=O)c1noc(-c2cc(C(C)C)c(O)cc2O)c1-c1ccc(CN2CCOCC2)cc1", "parasite growth, lower = inhibition": "112%"}
{"smiles": "CC1(CN2CCC(n3c(=O)[nH]c4ccccc43)CC2)OCc2ccccc2-n2cccc21", "note": "(stereo not given)", "parasite growth, lower = inhibition": "12.6%"}
{"smiles": "O=C1NC(=O)C(=Cc2ccc3nccc(-c4ccncc4)c3c2)S1", "parasite growth, lower = inhibition": "0.455%"}
{"smiles": "CCC(C=C[C@@H]1OC(=O)C=C[C@H]1C)=C[C@H](C)CC=CC(C)=C[C@@H](C)C(=O)[C@@H](C)[C@H](O)[C@@H](C)CC(C)=CC(=O)O", "parasite growth, lower = inhibition": "97.6% [at 1.88 µM]"}
{"smiles": "Cc1[nH]c2ccccc2c1CCNCc1ccc(C=CC(=O)NO)cc1", "parasite growth, lower = inhibition": "-0.777%"}
{"smiles": "Cc1nc2cnc3ccc(C#Cc4cccnc4)cc3c2n1-c1ccc(C(C)(C)C#N)cc1", "parasite growth, lower = inhibition": "0.532%"}
{"smiles": "COc1cc(NC(C)CCCN)c2ncccc2c1", "note": "(stereo not given)", "parasite growth, lower = inhibition": "-0.0889%"}
{"smiles": "C=C[C@@H]1CN2CCC1C[C@@H]2C(O)c1ccnc2ccc(OC)cc12", "note": "(stereo not given in full)", "parasite growth, lower = inhibition": "1.83%"}
{"smiles": "CCN(CC)CCCC(C)Nc1ccnc2cc(Cl)ccc12", "note": "(stereo not given)", "parasite growth, lower = inhibition": "-0.356%"}
{"smiles": "C[C@H]1c2cccc(O)c2C(O)=C2C(=O)[C@]3(O)C(O)=C(C(N)=O)C(=O)[C@@H](N(C)C)[C@@H]3[C@@H](O)[C@@H]21", "parasite growth, lower = inhibition": "1.85%"}
{"smiles": "CN([C@@H](Cc1ccc(OS(=O)(=O)c2cccc3cnccc23)cc1)C(=O)N1CCN(c2ccccc2)CC1)S(=O)(=O)c1cccc2cnccc12", "parasite growth, lower = inhibition": "0.489%"}
{"smiles": "C#Cc1cccc(Nc2ncnc3cc(OC)c(OCCCCCCC(=O)NO)cc23)c1", "parasite growth, lower = inhibition": "-0.648%"}
{"smiles": "CC(C)Oc1cc(Nc2nc(N[C@@H](C)c3ccc(F)cn3)ncc2Cl)[nH]n1", "parasite growth, lower = inhibition": "3.28%"}
{"smiles": "O[C@H](c1cc(C(F)(F)F)nc2c(C(F)(F)F)cccc12)[C@H]1CCCCN1", "parasite growth, lower = inhibition": "0.891% [at 23.2 µM]"}
{"smiles": "COc1ccc2cc3[n+](cc2c1OC)CCc1cc2c(cc1-3)OCO2", "parasite growth, lower = inhibition": "-0.889%"}
{"smiles": "CCc1cc(Nc2nccc(-c3c(-c4ccc(OC)c(C(=O)Nc5c(F)cccc5F)c4)nc4ccccn34)n2)c(OC)cc1N1CCC(N2CCN(S(C)(=O)=O)CC2)CC1", "parasite growth, lower = inhibition": "-0.192%"}
{"smiles": "C=C[C@@H]1CN2CC[C@@H]1C[C@H]2[C@H](O)c1ccnc2ccc(OC)cc12", "parasite growth, lower = inhibition": "0.438%"}
{"smiles": "CCN(CC)CCNC(=O)c1c(C)[nH]c(C=C2C(=O)Nc3ccc(F)cc32)c1C", "parasite growth, lower = inhibition": "-0.534% [at 100 µM]"}
{"smiles": "CO[C@H]1C=CO[C@@]2(C)Oc3c(C)c(O)c4c(O)c(c(C=NN5CCN(C)CC5)c(O)c4c3C2=O)NC(=O)C(C)=CC=C[C@H](C)[C@H](O)[C@@H](C)[C@@H](O)[C@@H](C)[C@H](OC(C)=O)[C@H]1C", "parasite growth, lower = inhibition": "-0.189% [at 16.5 µM]"}
{"smiles": "C[C@@H]1CCC2[C@@H](C)[C@@H](O)O[C@@H]3O[C@@]4(C)CC[C@@H]1[C@@]23OO4", "note": "(stereo not given in full)", "parasite growth, lower = inhibition": "-0.395%"}
{"smiles": "C=CCNc1c(O)cc2c(O)c1C[C@@H](C)C[C@H](OC)[C@@H](O)[C@@H](C)C=C(C)[C@H](OC(N)=O)[C@@H](OC)C=CC=C(C)C(=O)N2", "parasite growth, lower = inhibition": "-0.701%"}
{"smiles": "CC[C@H]1OC(=O)[C@H](C)[C@@H](O[C@H]2C[C@@](C)(OC)[C@@H](O)[C@H](C)O2)[C@H](C)[C@@H](O[C@@H]2O[C@H](C)C[C@H](N(C)C)[C@@H]2O)[C@](C)(O)C[C@@H](C)CN(C)[C@H](C)[C@@H](O)[C@]1(C)O", "parasite growth, lower = inhibition": "9.84%"}
{"smiles": "CC(C)[C@H](C(=O)Nc1ccc(C(=O)NO)cc1)c1ccccc1", "parasite growth, lower = inhibition": "0.408%"}
{"smiles": "CCCCN(CCCC)CC(O)c1cc(Cl)cc2c1-c1ccc(Cl)cc1C2=Cc1ccc(Cl)cc1", "note": "(stereo not given)", "parasite growth, lower = inhibition": "-0.158%"}
{"smiles": "O=C1c2ccccc2-[n+]2ccc3c([nH]c4ccccc43)c21", "parasite growth, lower = inhibition": "2.4%"}
{"smiles": "Cc1cn(-c2cc(NC(=O)c3ccc(C)c(Nc4nccc(-c5cccnc5)n4)c3)cc(C(F)(F)F)c2)cn1", "parasite growth, lower = inhibition": "7.6%"}
{"smiles": "CCOC(=O)[C@H](CCc1ccccc1)N[C@H]1CS[C@H](c2cccs2)CN(CC(=O)O)C1=O", "parasite growth, lower = inhibition": "61.3%"}
{"smiles": "c1cncc(CN2CCC(n3ncc4c(N5CCOCC5)nc(-c5ccc6[nH]ccc6c5)nc43)CC2)c1", "parasite growth, lower = inhibition": "0.462%"}
{"smiles": "C=CCNC1=C2C[C@@H](C)C[C@H](OC)[C@@H](O)[C@@H](C)C=C(C)[C@H](OC(N)=O)[C@@H](OC)C=CC=C(C)C(=O)NC(=CC1=O)C2=O", "parasite growth, lower = inhibition": "0.49%"}
{"smiles": "NC1CCC(Nc2nc(Nc3ccc(C(=O)N4CCCCC4)cc3)c3ncn(-c4cccc(F)c4)c3n2)CC1", "note": "(stereo not given)", "parasite growth, lower = inhibition": "-0.359%"}
{"smiles": "CO[C@H]1C=CC=C(C)C(=O)NC2=CC(=O)C(NCCN(C)C)=C(C[C@@H](C)C[C@H](OC)[C@@H](O)[C@@H](C)C=C(C)[C@@H]1OC(N)=O)C2=O", "parasite growth, lower = inhibition": "-1.01%"}
{"smiles": "Cn1cnc(=N)c2[nH]cnc21", "parasite growth, lower = inhibition": "0.26%"}
{"smiles": "O=C(Nc1cn[nH]c1-c1nc2ccc(CN3CCOCC3)cc2[nH]1)NC1CC1", "parasite growth, lower = inhibition": "0.452%"}
